Assay outcomes from PubChem BioAssay.
The list is not random: actives were taken first. Their share in the collection is about 10%.
Lamin A splicing – changes lamin A minigene splicing in HeLa cells; HeLa LMNA splicing GFP/RFP minigene ratio, 48 h; actives 0.01% (n = 200,000); Potency, µM (series often up to 46.1 µM), inactives show top-dose ratio change, negative = inhibition, usual class: inhibitors; AID 1487; active = well fitted inhibition curve with a large enough effect in the signal ratio, with a control signal flat, not every such curve was filed as active; inconclusive = small, poorly fitted or top-dose-only effect, or effect the other way, or a change in a side signal; the % refers to the signal ratio; also: potency is read from the fitted curve at half-maximal effect
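S3 HeLa stable clones carrying a lamin A-EGFP splicing minigene plus DsRed2 were seeded at 600 cells/well in Opti-MEM with 2% FBS, pin-dosed and incubated 48 h at 37°C. Acumen cytometry (488 nm) gave the GFP/RFP total-intensity ratio.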
PNC inhibitor – blocks assembly of the perinucleolar compartment; actives 3.1% (n = 140,000); activity change (PNC), negative = inhibition, % at 10 µM; PC3M PTB-GFP, PNC prevalence imaging, 16 h; stronger effect = lower value; AID 2417;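 active = readout at or below -70, meaning at least 70% loss of cells showing the perinucleolar compartment, a nuclear body marking cancer cells; inconclusive = readout between -30 and a set limit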;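 also: plate controls were DMSO wells for no effect and camptothecin positive control wells for full effect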
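Read-out is percentage of cells bearing a perinucleolar compartment, from automated 20x imaging of fixed, Hoechst-stained PC3M PTB-GFP cells. Cells were seeded 4 h, then exposed 16 h to compound (23 nl of library stock) in duplicate plates.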
KinaseGlo FLuc – blocks Kinase-Glo luciferase, a counter-screen artifact; Q27757; Kinase-Glo luciferase, ATP luminescence, 8 min; Potency, µM (highest dose often 38.3 µM), for the others: at the highest dose activity change, negative = inhibition, hits mostly inhibitors; actives 0.28% (n = 200,000); AID 1379; active = well fitted inhibition curve with a large enough effect; inconclusive = small, poorly fitted or top-dose-only effect; also: potency is read from the fitted curve at half-maximal effect; nearly all actives have a fitted effect of over 60% in size
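Light output from Kinase-Glo luciferase with luciferin and 10 uM ATP in 50 mM imidazole pH 7.2, KCl, MgCl2, Tween 20, BSA; compound pin-delivered, 8-min ambient incubation, then luminescence read.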
IMPase inh – cell-permeable inhibitors of inositol monophosphatase (IMPase); inhibition (IP1 accumulation), % at 46.1 µM; CHO-M1 cells, IP1 accumulation, HTRF TR-FRET ratio; 120,000 tested, under 10 active; active = well fitted curve in the direction sought with a large enough effect in the signal ratio, not every such curve was filed as active; inconclusive = small, poorly fitted or top-dose-only effect, or a change in a side signal; inactive = no such curve, though single readings can be large or run the other way; the % refers to the signal ratio;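 also: cells stimulated with carbachol in lithium chloride buffer; plate controls were DMSO basal wells for no effect and reference inhibitor wells for full effect; higher means more IMPase inhibition seen as more IP1 and lower FRET ratio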
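Carbachol-driven Gq signalling in CHO-M1 cells (2000/well) generates IP1. Compounds that block IMPase raise IP1 and so reduce the FRET signal from Eu-anti-IP1 and d2-IP1 after a 10 min room-temperature lysis.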
HPGD block – inhibitors of human 15-hydroxyprostaglandin dehydrogenase (HPGD); P15428; actives 4.3% (n = 150,000); Potency, µM, inactives show at the highest dose activity change, negative = inhibition, actives largely listed as inhibitors; purified HPGD, NADH fluorescence kinetic, PGE2 substrate; AID 894; also: potency is read from the fitted curve at half-maximal effect
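NADH formation kinetics: reaction with 30 uM PGE2 and 1 mM NAD+ (final), 20 nM enzyme, Tris-HCl pH 8 with Tween 20, after 15 min compound preincubation at room temperature. Fluorescence change, last versus first of five reads.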
ALDH1A1 inh – blocks purified human ALDH1A1 activity | P00352 | actives 7.3% (n = 220,000) | AID 1030 | Purified ALDH1A1, NADH fluorescence, propionaldehyde substrate | Potency, µM (highest dose often 75.3 µM), inactives show top-dose activity, negative = inhibition, hits mostly inhibitors;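 also: potency is read from the fitted curve at half-maximal effect; plate controls were no enzyme wells and a reference inhibitor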
Target sequence (P00352 whole entry, looked up): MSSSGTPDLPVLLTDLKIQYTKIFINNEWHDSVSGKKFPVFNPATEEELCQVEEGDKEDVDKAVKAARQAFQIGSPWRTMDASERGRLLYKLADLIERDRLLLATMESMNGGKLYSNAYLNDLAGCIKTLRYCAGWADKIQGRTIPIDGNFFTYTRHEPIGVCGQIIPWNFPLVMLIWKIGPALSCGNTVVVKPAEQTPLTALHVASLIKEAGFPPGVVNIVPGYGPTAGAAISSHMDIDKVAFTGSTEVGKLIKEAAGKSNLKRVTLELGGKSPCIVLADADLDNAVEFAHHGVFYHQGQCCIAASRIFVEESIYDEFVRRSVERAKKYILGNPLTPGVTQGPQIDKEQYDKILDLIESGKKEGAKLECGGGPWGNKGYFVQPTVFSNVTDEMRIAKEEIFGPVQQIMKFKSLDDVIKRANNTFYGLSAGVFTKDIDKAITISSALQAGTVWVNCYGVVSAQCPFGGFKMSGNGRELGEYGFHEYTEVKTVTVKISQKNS
Active calls of the source: *; u = inconclusive; x = no result shown; [ ] = dose if it differs, or a comment. Unless noted, calls follow the shape of the dose curve; as a rule, active = well fitted inhibition curve with a large enough effect (not every such curve was filed as active); inconclusive = small, poorly fitted or top-dose-only effect, or another doubt; inactive = no such curve, though single readings can be large or run the other way. Unless noted, % is scaled to controls: 0 for no effect and ±100 for the full control effect.

SMILES	Lamin A splicing	PNC inhibitor	KinaseGlo FLuc	IMPase inh	HPGD block	ALDH1A1 inh
O=C(NCCc1cccs1)C1CC(c2c(Cl)cccc2Cl)=NO1 (centres undefined)	14%	u	2%	8	14µM*	-1%
COc1ccc(Nc2nnc(SCC(=O)Nc3ccc4[nH]c(=O)[nH]c4c3)s2)cc1	x	x	x	x	x	16µM*
O=C(CSc1nccc(=O)[nH]1)Nc1ccc(Br)c(Cl)c1	u	-20	-7%	4	32µM*	u
Cc1cc(NC(=S)Nc2ccc(C)c(Cl)c2)n[nH]1	x	x	2%	x	x	1.4µM*
Cc1cc(Cl)ccc1NS(=O)(=O)c1c(C(=O)N2CCCCCC2)c(C)n(C)c1C	-11%[46 µM]	x	x	x	x	x
CCN(C(=O)CSc1nc2ccccc2n1CC(=O)N1CCCC(C)C1)c1ccccc1 (centres undefined)	0%[46 µM]	x	x	x	x	x
COc1ccc(CN2C(=O)NC(C)(c3ccc(C)cc3)C2=O)cc1F (centres undefined)	-16%[46 µM]	x	0%	x	x	0.35µM*
CC(C)n1c(N2CCN(C(=O)c3cccs3)CC2)nc2ccccc21	-17%	u	-2%	7	1%	u
Cc1csc(/N=C/c2ccc([N+](=O)[O-])cc2)n1	-2%	33	-3%	x	1%	11µM*
Cc1ccc(CNC(=O)COCc2cc(-c3ccc4c(c3)OCO4)on2)cc1	-5%[46 µM]	x	x	x	x	x
CCOC(=O)c1c(NC(=O)CC2Nc3ccccc3NC2=O)sc(C)c1C (centres undefined)	-13%	49	2%	7	-7%	9%
Cc1ccc(C(=O)NCc2ccc(Cl)cc2)o1	-6%	-21	0%	-3	14µM*	-1%
O=C(Cc1cccs1)NC1CC(=O)N(c2ccc(F)cc2)C1 (centres undefined)	-7%[46 µM]	x	x	x	x	x
O=C(c1cc2cc([N+](=O)[O-])ccc2oc1=O)N1CCOCC1	u	x	-21%	x	x	13µM*
CN(C)S(=O)(=O)Oc1cccc(C(=O)Nc2ccc([N+](=O)[O-])cc2)c1	u	x	3%	x	x	4.5µM*
CCCOc1ccc(C(=O)NCC2OCCc3ccccc32)cc1 (centres undefined)	x	x	x	-2	x	x
O=C(NCC(c1ccc2c(c1)OCO2)N1CCOCC1)C(=O)Nc1ccccc1 (centres undefined)	8%[46 µM]	x	x	x	x	x
Cc1ccc(C(=O)N2CCSC2=S)cc1	1%[46 µM]	x	4%	x	x	-1%
O=C(c1ccccc1)N1CCN(c2ccc([N+](=O)[O-])c(N3CCOCC3)c2)CC1	-6%	u	-2%	x	-9%	0.89µM*
Fc1ccc(N2CCN(c3nc(-c4ccco4)cc(C(F)(F)F)n3)CC2)cc1	-13%	23	-3%	-5	-17%	5%
c1cc(-c2cccs2)nc(-c2cccs2)c1	2%	u	-6%	x	u	u
Cc1ccc(NC(=O)c2cc(S(=O)(=O)NCCC3=CCCCC3)ccc2F)cc1	u	u	3%	-10	-21%	22µM*
O=C(NCCOc1ccccc1)O[C@@H]1C(=O)c2cc(Br)ccc2O[C@H]1c1ccc2c(c1)OCO2	x	x	1%	x	-7%	2%
Cc1cccc(NC(=O)C2CCN(S(=O)(=O)c3ccc4c(c3)CCCC(=O)N4)CC2)c1	1%[46 µM]	x	x	x	x	x
COC(=O)N(/C=C/c1ccc(OC)cc1)CCc1ccc(OC)c(OC)c1	x	x	x	x	x	1%[13.5 µM]
Cc1ccc(Cn2nnc3c(=O)[nH]c(C4CCCN(S(=O)(=O)c5ccccc5)C4)nc32)cc1 (centres undefined)	9%	12	0%	3	-14%	-9%
CC1(C)SC2C(NC(=O)Cc3ccccc3)C(=O)N2C1C(=O)O (centres undefined)	x	x	-3%	x	-7%	1%
Cc1ccc(C(=O)NC(C)CCc2ccccc2)cc1[N+](=O)[O-] (centres undefined)	15%	54	-4%	10	-16%	u
Cc1ccc(S(=O)(=O)n2ccc(-c3cccc(OCc4c(F)cccc4Cl)c3)n2)cc1	8%	52	-5%	6	-9%	2%
O=C(NCSc1ccnc(SCNC(=O)c2ccc(F)cc2)n1)c1ccc(F)cc1	7%	-97*	-1%	-21	22µM*	u
